Assay outcomes: PubChem BioAssay, several laboratories
ADAM10 inh: human ADAM10 inhibitors, primary screen, biochemical, QFRET, HTS; inhibition, % at 7 µM; 0.62% of 370,000 active; recombinant ADAM10, EDANS/DABCYL FRET peptide cleavage, 3 h; Disintegrin and metalloproteinase domain-containing protein 10 (Homo sapiens), O14672; AID 720582, 2013;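 active = inhibition above a per-campaign cutoff equal to the mean of compounds falling between control-based bounds plus 3 SD, cut at about 20% in these data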;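 also: 0% = DMSO wells while the 100% control is not disclosed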
Target sequence (O14672 214-748 limits assumed): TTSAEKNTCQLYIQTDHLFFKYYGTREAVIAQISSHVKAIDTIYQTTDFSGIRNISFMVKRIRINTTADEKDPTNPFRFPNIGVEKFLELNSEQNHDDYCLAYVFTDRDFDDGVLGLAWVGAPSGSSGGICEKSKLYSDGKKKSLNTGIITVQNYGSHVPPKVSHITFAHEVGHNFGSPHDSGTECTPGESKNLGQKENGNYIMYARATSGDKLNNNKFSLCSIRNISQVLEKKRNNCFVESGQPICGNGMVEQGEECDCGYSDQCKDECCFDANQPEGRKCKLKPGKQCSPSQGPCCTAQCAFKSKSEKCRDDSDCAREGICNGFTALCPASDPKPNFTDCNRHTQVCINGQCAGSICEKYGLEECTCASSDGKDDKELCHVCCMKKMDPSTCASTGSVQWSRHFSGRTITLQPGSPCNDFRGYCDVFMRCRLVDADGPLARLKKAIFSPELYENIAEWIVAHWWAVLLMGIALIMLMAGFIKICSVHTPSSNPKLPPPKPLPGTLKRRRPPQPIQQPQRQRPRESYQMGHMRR
GRIN3A LBD mod: binders of NR3A ligand-binding domain, primary screen, biophysical, differential scanning fluorimetry, uHTS. Glutamate receptor ionotropic, NMDA 3A (GRIN3A) ligand-binding domain. NR3A LBD differential scanning fluorimetry, Tm shift; 0% = protein alone, 100% = glycine-bound protein. Tm shift relative to glycine control, % at 25 µM. 2.5% of 340,000 active. AID 1259313, 2017;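 active = melting temperature shift of at least 10% of the positive control shift, at one fixed dose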
FAS-TE inh: FAS thioesterase domain inhibitors, primary screen, biochemical, fluorescence intensity, uHTS; recombinant FAS-TE, OMFH fluorogenic substrate, fluorescence endpoint; inhibition, % at 15 µM; 0.67% of 360,000 active;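 active = compounds whose normalised, plate-corrected inhibition of enzyme fluorescence in the single-dose primary screen is 50% or more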;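 also: 0% = DMSO with enzyme and 100% = substrate without enzyme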
KLK7 zymogen act: proKLK7 zymogen activators, primary screen, biochemical, fluorescence intensity; purified proKLK7, EDANS-DABCYL substrate fluorescence; 100% is mature enzyme control, 0% vehicle; Kallikrein-7 (Homo sapiens), P49862; 0.9% of 370,000 active; activation, % at 7 µM; AID 652039, 2013;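 active = activation above the mean of all tested compounds plus 3 SD, computed per campaign excluding outliers beyond control limits, cut at about 13% in these data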
ADAM17 inh: ADAM17 inhibitors, primary screen, biochemical, QFRET. Disintegrin and metalloproteinase domain-containing protein 17 (Homo sapiens), P78536. recombinant ADAM17, EDANS/DABCYL FRET peptide cleavage. inhibition, % at 6.95 µM. 0.83% of 370,000 active. AID 720648, 2013;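 active = inhibition above the mean of compounds lying between control limits plus 3 SD, set per campaign, cut at about 8.5% in these data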;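 also: 0% = DMSO-only wells as the low control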
Numbers without * were called inactive; i = inactive; x = not tested or not shown. Shown are actives, neighbours in structure and some others; about 4.6% of the full set was active somewhere.

SMILES	ADAM10 inh	GRIN3A LBD mod	FAS-TE inh	KLK7 zymogen act	ADAM17 inh
CC(C)Sc1cc(N2CCOCC2)nc(-c2ccc(Cl)cc2)n1	-9	0	24	-1	6
NC1=NS(=O)(=O)Nc2ccccc21	i	x	x	x	-383
CC(C)C[C@H]1COc2cc(Br)ccc2S(=O)(=O)N1Cc1cccc(Cl)c1	5	x	x	0	4
NC(=O)c1cc(-c2csc(NCCc3ccccc3)n2)ccc1O	-8	10*	1	-1	0
O=C(N/N=C/c1ccc2c(c1)OCO2)c1sc2cc(Cl)ccc2c1Cl	-3	-1	-5	0	1
N=c1c(C(=O)NCc2ccc(F)cc2)cc2c(=O)n3ccccc3nc2n1CCCN1CCOCC1	i	-1	-9	5	-436
COC(=O)c1ccc(NC(=S)Nc2ccc(O)cc2)cc1	4	20*	1	1	1
Cc1ccc(-n2c(Cc3cccs3)nnc2SCC(N)=O)cc1	-5	0	-4	0	-3
COc1ccc(Nc2nc(-c3cccc([N+](=O)[O-])c3)nc3ccccc23)cc1	1	46*	39	0	-1
CCOCCCNC(=O)C1(O)c2ccccc2NC(=O)N1c1ccc(Cl)cc1 (centres undefined)	3	12*	-4	0	-4
CSc1nc2c(c(=O)[nH]c(=O)n2C)n1C/C=C(\C)Cl	-1	0	-2	0	-4
O=C(N/N=C/c1cccc(Oc2ccccc2)c1)c1ccc(O)cc1O	-21	31*	8	0	-3
S=C(NCCN1CCOCC1)Nc1ccc(Cl)cc1Cl	-4	12*	-10	0	3
Cc1ccc(NC(=O)/C(=C/c2cccc([N+](=O)[O-])c2)NC(=O)C2CCCCC2)cc1	-1	-22	4	0	5
O=C1CC(c2cccc(Cl)c2)c2cc3c(cc2N1)CCC3 (centres undefined)	5	-47	20	-1	7
Cc1ccc(-c2nc(N=Nc3ccc(O)cc3)n[nH]2)cc1	1	1	-6	0	3
C[C@@H]1COc2cc(Br)ccc2S(=O)(=O)N1Cc1cn(CC2CCCCC2)nn1	1	x	x	0	0
Cc1c(N=Nc2c(-c3ccc([N+](=O)[O-])cc3)[nH]n(C(N)=S)c2=O)cccc1[N+](=O)[O-]	1	25*	37	0	1
O=C(N/N=C/c1c[nH]c2ccccc12)c1cccs1	-4	23*	14	1	-2
CCCCCCC(=O)NC1CCCCN(Cc2ccccc2C)C1=O (centres undefined)	1	x	x	1	2
CCCN(CCC)Cc1c(C(=O)N/N=C/c2ccc(Br)cc2)nnn1-c1nonc1N	9	22*	21	1	1
COC(=O)c1sccc1-c1ccc(C(=O)Nc2cccc(Cl)c2)o1	5	24*	29	0	0
Cc1ccc2c(Cl)cc(Cl)c(OCC(=O)Nc3cccc(S(=O)(=O)N(C)C)c3)c2n1	-25	-26	9	0	-1
O=C(Cc1ccc(Cl)cc1Cl)Nc1cccc(S(=O)(=O)Nc2ccccc2F)c1	-3	26*	-7	-1	5
CCOC(=O)c1ccc(NC(=O)c2nc[nH]c2C(=O)NC)cc1	9	0	-6	0	1
SMILES	ADAM10 inh	GRIN3A LBD mod	FAS-TE inh	KLK7 zymogen act	ADAM17 inh
C[C@]12CCC(O)CC1CCC1C2CC[C@]2(C)C(c3cc(C(F)(F)F)n[nH]3)CCC12 (some centres undefined)	-6	24*	26	0	-4
CCOC(=O)Cn1cc(CN2CCS(=O)(=O)N(Cc3ccc(F)cc3)C(C(=O)OC)C2)nn1 (centres undefined)	0	x	x	0	2
COC(=O)[C@]12C[C@H](CC(=O)NCc3ccccc3)C(=O)N(Cc3ccc(Cl)cc3Cl)C1=C[C@H](C1CCCC1)O[C@@H]2C	3	x	x	0	-4
Cc1ccc(NC(=O)c2ccc(S(=O)(=O)N3CCCC3)cc2)cc1	0	16*	5	0	-1
O=S(=O)(Nc1cc(Cl)ccc1-n1cncn1)c1cc(Br)ccc1Br	-9	22*	9	1	-2
CC(C)C[C@@H]1COc2cc(F)ccc2S(=O)(=O)N1C	-2	x	x	0	0
O=S(=O)(c1cc(F)ccc1F)N1CCC2(CC1)OCCN2S(=O)(=O)c1cccs1	3	0	16	0	-4
COc1ccccc1NC(=O)c1ccc(S(=O)(=O)N2CCCC(C)C2)cc1 (centres undefined)	9	1	10	1	2
C=CCNC(C(=O)Nc1cccc(OC)c1)c1ccccc1 (centres undefined)	-1	15*	-4	0	0
CCC(C)NS(=O)(=O)c1ccc2[nH]c(=O)oc2c1 (centres undefined)	-1	x	x	0	0
C[C@H]1CN(C(=O)OC(C)(C)C)CCN1c1ccc(N2CC[C@H](O)C2)c(C#N)c1	-59	x	x	0	-14
COc1ccc(C#CCN(Cc2ccc(OC)cc2OC)C(N)=NC(=O)CCc2ccccc2)cc1	12	x	x	-1	4
COc1ccc(Cl)cc1NC(=O)COC(=O)Cc1cc(OC)c(OC)c(OC)c1	-3	17*	2	0	1
Nc1nc(SCC(=O)Nc2ccc(OC(F)(F)F)cc2)[nH]c(=O)c1NC(=O)c1ccc(Br)o1	10	17*	0	0	5
CN(C)c1ccc(C(=O)NC2CCCCN(Cc3ccc(Cl)cc3)C2=O)cc1 (centres undefined)	9	x	x	1	0
O=C(CNC(=O)c1cc(=O)[nH]c2ccc(S(=O)(=O)N3CCOCC3)cc12)Nc1ccc(F)c(F)c1	-22	3	0	-13	-5
COc1ccc2[nH]c(C(=O)N/N=C/c3ccc(O)cc3O)cc2c1	-71	13*	8	-33	-32
Cc1ccccc1C(=O)Nc1ccc(C(=O)N/N=C/c2ccc(O)c(Br)c2)cc1	0	28*	-2	0	4
O=[N+]([O-])c1cc(C(F)(F)F)cc([N+](=O)[O-])c1NCCNC(=S)Nc1ccc(Cl)c(Cl)c1	18	26*	21	0	6
COc1ccccc1C1CCN(c2cc(O)ccc2[N+](=O)[O-])CC1	13	13*	13	0	2
Cn1cccc1CC(=O)NNC(=S)Nc1ccc(Cl)cc1Cl	4	-4	-6	0	1
O=C(COC(=O)/C=C/c1cccs1)Nc1ccc(F)cc1	0	16*	4	0	3
